The text below walks through data of PubChem BioAssay (NCI).

The panel holds about 79,000 compounds, 15% with a hit somewhere; the sample as a whole holds those more often. Unmarked numbers belong to inactive results. The source made the active and inactive calls. Cut-off read from the data, not from the text of the source: active = growth inhibition above about 70%; inactive = the rest.

A short description of assay [1]: NCI Yeast Anticancer Drug Screen. Data for the rad50 strain (AID 155).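 Note: 0% = growth of vehicle-only cultures of the same strain.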 The settings on record: S. cerevisiae rad50 strain growth inhibition, active compounds read high. The procedure, abridged:
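Readout: growth inhibition relative to vehicle-treated cultures. Compound exposure was carried out in a genetically defined yeast strain deficient in DNA damage repair.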

Assay [2] in a line: NCI Yeast Anticancer Drug Screen. Data for the mec2-1 strain (AID 157). To be noted: S. cerevisiae mec2-1 strain, active compounds read high. In short, it runs like this:
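Mutant yeast (mec2-1) grown with compound; growth inhibition relative to vehicle control reported.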

Assay [3] is described as follows: NCI Yeast Anticancer Drug Screen. Data for the sgs1 mgt1 strain (AID 161).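 Note: 0% = growth of cultures given vehicle only.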 To be noted: S. cerevisiae sgs1 mgt1 strain, active compounds read high. In short, it runs like this:
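Growth of a repair-deficient yeast mutant was monitored after compound treatment and expressed as inhibition relative to vehicle-treated cultures.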

Assay [4] is described as follows: NCI Yeast Anticancer Drug Screen. Data for the cln2 rad14 strain (AID 165).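 Note: 0% = growth equal to vehicle treated cultures.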 To be noted: S. cerevisiae cln2 rad14 strain, active compounds read high. In short, it runs like this:
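Readout is yeast growth inhibition versus vehicle-treated controls, using a strain with cln2 and rad14 alterations exposed to compound.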

Assay [5] can be described thus: NCI Yeast Anticancer Drug Screen. Data for the bub3 strain (AID 167). The settings on record: S. cerevisiae bub3 mutant strain, active compounds read high. The procedure, abridged:
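Readout: yeast growth inhibition, expressed relative to vehicle-only wells. The test organism is a mutant strain from a panel with lesions in DNA repair or checkpoint genes.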

A short description of assay [6]: NCI Yeast Anticancer Drug Screen. Data for the mlh1 rad18 strain (AID 175). The settings on record: S. cerevisiae mlh1 rad18 strain growth inhibition, active compounds read high. In short, it runs like this:
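Genetically defined yeast (DNA repair-deficient) exposed to compounds; growth inhibition determined relative to vehicle.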

Where [7] appears, read: at 5.0 µM (retest, dose inferred, filed as 0.5).
The mark [8] stands for this setting: at 50.0 µM (retest, dose inferred, filed as 5.0).

Regarding `O=C1c2ccccc2Cc2cc(O)ccc21`, the growth inhibition in assay [1] (setting [7]) is 29%; in assay [1] (setting [8]), 94% (active); in assay [1] (at 50.0 µM) it was 47.5%; in assay [2] (setting [7]), 13%; in assay [2] (setting [8]), 92% (active); in assay [2] (at 50.0 µM) it was 48.4%. The growth inhibition in assay [3] (setting [7]) was 8%; in assay [3] (setting [8]), 91% (active); in assay [3] (at 50.0 µM), 45%; in assay [4] (setting [7]), 4%; in assay [4] (setting [8]), 88% (active); in assay [4] (at 50.0 µM), 82.5% (active). For the same compound, the growth inhibition is 2% in assay [5] (setting [7]); 89% (active) in assay [5] (setting [8]); 88.6% (active) in assay [5] (at 50.0 µM); 10% in assay [6] (setting [7]); 92% (active) in assay [6] (setting [8]); 91.3% (active) in assay [6] (at 50.0 µM).
Consider `O=C(/C=N/O)Nc1ccc(Cl)c(I)c1`, for which the growth inhibition in assay [1] (setting [7]) was -32%; in assay [1] (setting [8]) it was 83% (active); in assay [1] (at 50.0 µM) it was 85.2% (active); in assay [2] (setting [7]) it was -15%; in assay [2] (setting [8]) it was 87% (active); in assay [2] (at 50.0 µM) it was 86.5% (active). Besides, the growth inhibition in assay [3] (setting [7]) was -17%; in assay [3] (setting [8]) it was 85% (active); in assay [3] (at 50.0 µM), 80.2% (active); in assay [4] (setting [7]), 5%; in assay [4] (setting [8]) it was 88% (active); in assay [4] (at 50.0 µM) it was 81.9% (active). For the same compound, the growth inhibition in assay [5] (setting [7]) was -9%; in assay [5] (setting [8]), 93% (active); in assay [5] (at 50.0 µM) it was 86.8% (active); in assay [6] (setting [7]), -24%; in assay [6] (setting [8]), 92% (active); in assay [6] (at 50.0 µM) it was 84.6% (active).
As for `O=[N+]([O-])c1cccc2nc3ccccc3c(NCCNCCO)c12`, the growth inhibition in assay [1] (setting [7]) is 89% (active); in assay [1] (setting [8]) it was 98% (active); in assay [1] (at 50.0 µM), 75.3% (active); in assay [2] (setting [7]), 95% (active); in assay [2] (setting [8]) it was 99% (active); in assay [2] (at 50.0 µM), 51.2%. In addition, the growth inhibition in assay [3] (setting [7]) was 90% (active); in assay [3] (setting [8]), 99% (active); in assay [3] (at 50.0 µM), 80.2% (active); in assay [4] (setting [7]), 75% (active); in assay [4] (setting [8]), 98% (active); in assay [4] (at 50.0 µM) it was 76.8% (active). The growth inhibition in assay [5] (setting [7]) was 42%; in assay [5] (setting [8]), 99% (active); in assay [5] (at 50.0 µM), 10.6%; in assay [6] (setting [7]), 89% (active); in assay [6] (setting [8]), 98% (active); in assay [6] (at 50.0 µM), 88% (active).
Take `CCCCCCCCCCOC(=O)c1cccnc1`: the growth inhibition is 5% in assay [1] (setting [7]); 86% (active) in assay [1] (setting [8]); -5.45% in assay [1] (at 50.0 µM); 0% in assay [2] (setting [7]); 52% in assay [2] (setting [8]); 39.3% in assay [2] (at 50.0 µM). Further, the growth inhibition in assay [3] (setting [7]) is 7%; in assay [3] (setting [8]) it was 74% (active); in assay [3] (at 50.0 µM) it was 30.6%; in assay [4] (setting [7]) it was 3%; in assay [4] (setting [8]), 34%; in assay [4] (at 50.0 µM) it was -1.4%. Also, the growth inhibition in assay [5] (setting [7]) was 8%; in assay [5] (setting [8]), 91% (active); in assay [5] (at 50.0 µM), 78.2% (active); in assay [6] (setting [7]), 9%; in assay [6] (setting [8]), 87% (active); in assay [6] (at 50.0 µM), 80.5% (active).
Consider `CN1COc2c(Cl)cc(Cl)cc2C1`, for which the growth inhibition in assay [1] (setting [7]) was -3%; in assay [1] (setting [8]), 85% (active); in assay [1] (at 50.0 µM) it was 76.2% (active); in assay [2] (setting [7]), -2%; in assay [2] (setting [8]), 45%; in assay [2] (at 50.0 µM), 57.2%. Moreover, the growth inhibition in assay [3] (setting [7]) was 0%; in assay [3] (setting [8]), 91% (active); in assay [3] (at 50.0 µM), -5.15%; in assay [4] (setting [7]), -3%; in assay [4] (setting [8]), 46%; in assay [4] (at 50.0 µM), -4%. The growth inhibition in assay [5] (setting [7]) is -4%; in assay [5] (setting [8]), 75% (active); in assay [5] (at 50.0 µM), 45.5%; in assay [6] (setting [7]), -1%; in assay [6] (setting [8]) it was 86% (active); in assay [6] (at 50.0 µM), 42.5%.
Turning to `Cc1c2ccccc2c(C)n2c1nc1cc(Cl)c(Cl)cc12`, the growth inhibition in assay [1] (setting [7]) is 12%; in assay [1] (setting [8]), 95% (active); in assay [1] (at 50.0 µM), 86.2% (active); in assay [2] (setting [7]) it was 7%; in assay [2] (setting [8]), 93% (active); in assay [2] (at 50.0 µM), 91.3% (active). The growth inhibition in assay [3] (setting [7]) is 26%; in assay [3] (setting [8]), 45%; in assay [3] (at 50.0 µM) it was 89.3% (active); in assay [4] (setting [7]), 27%; in assay [4] (setting [8]), 95% (active); in assay [4] (at 50.0 µM) it was 87.1% (active). Further, the growth inhibition is 18% in assay [5] (setting [7]); 97% (active) in assay [5] (setting [8]); 89.9% (active) in assay [5] (at 50.0 µM); 23% in assay [6] (setting [7]); 96% (active) in assay [6] (setting [8]); 85.6% (active) in assay [6] (at 50.0 µM).
As to `Clc1sc2ccccc2c1Cl`, the growth inhibition in assay [1] (setting [7]) is 2%; in assay [1] (setting [8]), -18%; in assay [1] (at 50.0 µM) it was 22.2%; in assay [2] (setting [7]), -5%; in assay [2] (setting [8]), -3%; in assay [2] (at 50.0 µM), -11.9%. In addition, the growth inhibition in assay [3] (setting [7]) is 2%; in assay [3] (setting [8]), 1%; in assay [3] (at 50.0 µM) it was 25.2%; in assay [4] (setting [7]), 4%; in assay [4] (setting [8]), -4%; in assay [4] (at 50.0 µM) it was 36.6%. Also, the growth inhibition was -79% in assay [5] (setting [7]); 0% in assay [5] (setting [8]); -7.55% in assay [5] (at 50.0 µM); -1% in assay [6] (setting [7]); -2% in assay [6] (setting [8]); 14.6% in assay [6] (at 50.0 µM).
Take `N#CC(=C1C=CC(=NOC(=O)Nc2ccccc2)C=C1)c1ccccc1`: the growth inhibition in assay [1] (setting [7]) is 18%; in assay [1] (setting [8]) it was 98% (active); in assay [1] (at 50.0 µM) it was 99% (active); in assay [2] (setting [7]), 4%; in assay [2] (setting [8]), 99% (active); in assay [2] (at 50.0 µM), 99.4% (active). Besides, the growth inhibition in assay [3] (setting [7]) was 11%; in assay [3] (setting [8]), 99% (active); in assay [3] (at 50.0 µM), 99.5% (active); in assay [4] (setting [7]) it was 1%; in assay [4] (setting [8]) it was 99% (active); in assay [4] (at 50.0 µM) it was 88.3% (active). In addition, the growth inhibition in assay [5] (setting [7]) is -5%; in assay [5] (setting [8]), 98% (active); in assay [5] (at 50.0 µM), 99.2% (active); in assay [6] (setting [7]), 5%; in assay [6] (setting [8]), 98% (active); in assay [6] (at 50.0 µM), 99.2% (active).
Turning to `C1=C(c2ccccc2)C(c2ccccc2)C(c2ccccc2)C/C1=N/OCCN1CCCC1` (stereo not given), the growth inhibition in assay [1] (setting [7]) was 30%; in assay [1] (setting [8]) it was 99% (active); in assay [1] (at 50.0 µM) it was 99% (active); in assay [2] (setting [7]) it was 55%; in assay [2] (setting [8]), 99% (active); in assay [2] (at 50.0 µM), 99.6% (active). For the same compound, the growth inhibition in assay [3] (setting [7]) is 17%; in assay [3] (setting [8]), 100% (active); in assay [3] (at 50.0 µM), 99.6% (active); in assay [4] (setting [7]), -9%; in assay [4] (setting [8]) it was 98% (active); in assay [4] (at 50.0 µM), 55.1%. Further, the growth inhibition in assay [5] (setting [7]) is 39%; in assay [5] (setting [8]), 99% (active); in assay [5] (at 50.0 µM), 99.2% (active); in assay [6] (setting [7]) it was 78% (active); in assay [6] (setting [8]) it was 99% (active); in assay [6] (at 50.0 µM), 97.7% (active).
Consider `CCCOC(=O)COc1ccccc1C(=O)OCCC`, for which the growth inhibition in assay [1] (setting [7]) is 5%; in assay [1] (setting [8]) it was 10%; in assay [1] (at 50.0 µM), -1.2%; in assay [2] (setting [7]), 2%; in assay [2] (setting [8]) it was 7%; in assay [2] (at 50.0 µM), -15.5%. Further, the growth inhibition in assay [3] (setting [7]) is 0%; in assay [3] (setting [8]), 11%; in assay [3] (at 50.0 µM), 6%; in assay [4] (setting [7]), 13%; in assay [4] (setting [8]), 15%; in assay [4] (at 50.0 µM), 14.9%. Moreover, the growth inhibition was 10% in assay [5] (setting [7]); 44% in assay [5] (setting [8]); 23.2% in assay [5] (at 50.0 µM); 0% in assay [6] (setting [7]); 13% in assay [6] (setting [8]); -11.4% in assay [6] (at 50.0 µM).
